Publication PMC11006913

Assays:
Test in all cases: PBM; 200 nM protein, PBS
Conditions in all cases: dsDNA, one strand shown
HOXA2 [1] = target: HOXA2 (Homo sapiens, UniProt O43364 129-215, R185T)
HOXA2 [2] = target: HOXA2 (Homo sapiens, UniProt O43364 129-215, R185K)
ALX4 = ALX4 (Homo sapiens, UniProt Q9H161 200-286)
PRRX1 [3] = target: PRRX1 (Homo sapiens, UniProt P54821 80-166, F113S)
PAX4 = target: T1, PAX4 (Homo sapiens, UniProt O43316 9-242, R200Q)
T1 sequence: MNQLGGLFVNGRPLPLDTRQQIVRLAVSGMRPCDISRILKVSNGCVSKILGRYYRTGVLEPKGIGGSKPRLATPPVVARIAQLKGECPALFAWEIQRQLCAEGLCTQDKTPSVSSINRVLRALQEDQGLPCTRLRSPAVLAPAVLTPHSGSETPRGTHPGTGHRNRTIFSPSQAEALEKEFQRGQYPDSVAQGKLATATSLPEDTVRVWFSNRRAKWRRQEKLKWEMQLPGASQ

MSX2 [4] = target: MSX2 (Homo sapiens, UniProt P35548 130-214)
Chain of MSX2 (Homo sapiens, UniProt P35548 130-214) (P35548 130-214): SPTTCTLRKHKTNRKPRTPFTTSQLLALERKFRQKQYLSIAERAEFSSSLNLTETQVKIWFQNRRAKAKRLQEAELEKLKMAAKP

MSX2 [5] = target: MSX2 (Homo sapiens, UniProt P35548 130-214, F161Y)
Chain of MSX2 (Homo sapiens, UniProt P35548 130-214, F161Y) (P35548 130-214 F161Y): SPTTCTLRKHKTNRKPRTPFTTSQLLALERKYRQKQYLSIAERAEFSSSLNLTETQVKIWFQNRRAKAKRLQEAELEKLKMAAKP

VAX1 [6] = target: VAX1 (Homo sapiens, UniProt Q5SQQ9 86-172, T142I)
Chain of VAX1 (Homo sapiens, UniProt Q5SQQ9 86-172, T142I) (Q5SQQ9 86-172 T142I): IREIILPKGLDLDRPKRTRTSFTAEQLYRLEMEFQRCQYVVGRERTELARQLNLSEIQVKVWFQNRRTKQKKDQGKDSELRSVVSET

PRRX1 [7] = target: PRRX1 (Homo sapiens, UniProt P54821 80-166)
Chain of PRRX1 (Homo sapiens, UniProt P54821 80-166) (P54821 80-166): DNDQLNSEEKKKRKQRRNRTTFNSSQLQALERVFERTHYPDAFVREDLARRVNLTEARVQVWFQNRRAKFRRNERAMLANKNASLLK

VAX1 [8] = target: VAX1 (Homo sapiens, UniProt Q5SQQ9 86-172, K157R)
Chain of VAX1 (Homo sapiens, UniProt Q5SQQ9 86-172, K157R) (Q5SQQ9 86-172 K157R): as the sequence (Q5SQQ9 86-172 T142I) above, with I57T, K72R counted along it

HOXB6 [9] = target: HOXB6 (Homo sapiens, UniProt P17509 132-218, K202E)
Chain of HOXB6 (Homo sapiens, UniProt P17509 132-218, K202E) (P17509 132-218 K202E): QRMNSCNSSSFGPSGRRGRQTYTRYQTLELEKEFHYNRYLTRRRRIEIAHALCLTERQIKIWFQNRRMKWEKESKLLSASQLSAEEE

HOXA4 [10] = target: HOXA4 (Homo sapiens, UniProt Q00056 201-287, R217L)
Chain of HOXA4 (Homo sapiens, UniProt Q00056 201-287, R217L) (Q00056 201-287 R217L): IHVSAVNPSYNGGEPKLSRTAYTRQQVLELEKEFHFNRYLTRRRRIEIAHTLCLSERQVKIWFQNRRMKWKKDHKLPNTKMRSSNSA

HOXA4 [11] = target: HOXA4 (Homo sapiens, UniProt Q00056 201-287, W262F)
Chain of HOXA4 (Homo sapiens, UniProt Q00056 201-287, W262F) (Q00056 201-287 W262F): as the sequence (Q00056 201-287 R217L) above, with L17R, W62F counted along it

HOXB6 [12] = target: HOXB6 (Homo sapiens, UniProt P17509 132-218)
Chain of HOXB6 (Homo sapiens, UniProt P17509 132-218) (P17509 132-218): as the sequence (P17509 132-218 K202E) above, with E71K counted along it

Chain of ALX4 (Q9H161 200-286): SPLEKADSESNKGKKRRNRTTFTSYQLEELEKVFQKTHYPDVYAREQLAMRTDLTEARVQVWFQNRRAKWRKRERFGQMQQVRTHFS
Chain of PRRX1 (Homo sapiens, UniProt P54821 80-166, F113S) (P54821 80-166 F113S): as the sequence (P54821 80-166) above, with F34S counted along it
Chain of HOXA2 (Homo sapiens, UniProt O43364 129-215, R185T) (O43364 129-215 R185T): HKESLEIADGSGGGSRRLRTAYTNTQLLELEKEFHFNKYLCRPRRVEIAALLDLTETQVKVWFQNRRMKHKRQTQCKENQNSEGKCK
Chain of HOXA2 (Homo sapiens, UniProt O43364 129-215, R185K) (O43364 129-215 R185K): as the sequence (O43364 129-215 R185T) above, with T57K counted along it

Row | Sequence | binding signal (HOXA2 [1]) | binding signal (HOXA2 [2]) | binding signal (ALX4) | binding signal (PRRX1 [3]) | binding signal (PAX4) | binding signal (MSX2 [4]) | binding signal (MSX2 [5]) | binding signal (VAX1 [6]) | binding signal (PRRX1 [7]) | binding signal (VAX1 [8]) | binding signal (HOXB6 [9]) | binding signal (HOXA4 [10]) | binding signal (HOXA4 [11]) | binding signal (HOXB6 [12])
1 | GAGGGGGC | 7.01 upbm affinity estimate (log intensity, higher = more binding, comparable within an allelic series) | 10.1 upbm affinity estimate (log intensity, higher = more binding, comparable within an allelic series) |  |  |  |  |  |  |  |  |  |  |  | 
2 | AATTAGCC |  |  | 13.8 upbm affinity estimate (log intensity, higher = more binding, comparable within an allelic series) | 10.7 upbm affinity estimate (log intensity, higher = more binding, comparable within an allelic series) | 11.7 upbm affinity estimate (log intensity, higher = more binding, comparable within an allelic series) | 13.3 upbm affinity estimate (log intensity, higher = more binding, comparable within an allelic series) | 12.9 upbm affinity estimate (log intensity, higher = more binding, comparable within an allelic series) | 12.1 upbm affinity estimate (log intensity, higher = more binding, comparable within an allelic series) | 13.2 upbm affinity estimate (log intensity, higher = more binding, comparable within an allelic series) | 12.1 upbm affinity estimate (log intensity, higher = more binding, comparable within an allelic series) |  |  |  | 
3 | AATTAACT | 12.5 upbm affinity estimate (log intensity, higher = more binding, comparable within an allelic series) |  | 13.9 upbm affinity estimate (log intensity, higher = more binding, comparable within an allelic series) | 11.2 upbm affinity estimate (log intensity, higher = more binding, comparable within an allelic series) | 12.1 upbm affinity estimate (log intensity, higher = more binding, comparable within an allelic series) | 13.5 upbm affinity estimate (log intensity, higher = more binding, comparable within an allelic series) | 13.1 upbm affinity estimate (log intensity, higher = more binding, comparable within an allelic series) |  | 13.3 upbm affinity estimate (log intensity, higher = more binding, comparable within an allelic series) |  | 9.99 upbm affinity estimate (log intensity, higher = more binding, comparable within an allelic series) | 12.1 upbm affinity estimate (log intensity, higher = more binding, comparable within an allelic series) | 11.5 upbm affinity estimate (log intensity, higher = more binding, comparable within an allelic series) | 11.6 upbm affinity estimate (log intensity, higher = more binding, comparable within an allelic series)
